This note sets out measurements from PubChem BioAssay AID2113 (National Center for Advancing Translational Sciences (NCATS), 2009).

Structures are written as SMILES. Inconclusive results are not listed. The source made the active and inactive calls. Calls come from the whole dose curve; as a rule, active = well fitted curve in either direction with a large enough effect; inconclusive = small, poorly fitted or top-dose-only effect; inactive = no such curve, though single readings can be large or run the other way.
Potency is the fitted concentration of half-maximal effect.

This assay has as its target Lysosomal alpha-glucosidase (Homo sapiens) (UniProt P10253). The assay can be described thus: Confirmation of Inhibitors and Activators of Human alpha-Glucosidase From Spleen Homogenate.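 For Potency: fluorescence of 4-methylumbelliferone released from a fluorogenic glucopyranoside substrate at pH 5.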 For activity change, both directions: 0% is about no effect. The settings on record: alpha-glucosidase enzyme activity; series mostly up to 60.5 µM; activity change, both directions: at the top concentration. The method, boiled down: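 Fluorogenic assay using human spleen homogenate (1 ug) as enzyme source with 1 mM 4-methylumbelliferyl-alpha-D-glucopyranoside, pH 5.0 citrate buffer, 40 min at 37 C. 4-MU read (Ex 365/Em 440) after NaOH/glycine stop; AC50 from Hill fits.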
As for `C=CCSc1nc(-c2ccc3c(c2)OCO3)cc(C(F)(F)F)c1C#N`, the “activity change, both directions” value was 40.6% (inactive).

`O=C1c2ccccc2NC(c2cccnc2)N1c1ccccc1F` (stereo unspecified): the “activity change, both directions” value was 8.66% [at 31.5 µM] (inactive).

As to `CCCN1CNc2c(c(=O)[nH]c(=S)n2CCc2ccccc2)C1`, the “activity change, both directions” value was 9.04% [at 31.5 µM] (inactive).

As for `N#Cc1cccc(S(=O)(=O)N2CCOCC2)c1`, the “activity change, both directions” value is -2.48% (inactive).

As for `CN1c2ccccc2-c2nc3ccccc3n2C1c1ccccn1` (stereo unspecified), the Potency is 14.1 µM (active).

As for `Cc1ccc(-c2cc(C(=O)N/N=C/c3c(C)nn(-c4ccccc4)c3C)n[nH]2)s1`, the “activity change, both directions” value is 2.38% (inactive).

Take `O=c1oc2ccc(Cl)cc2cc1-c1nc2c(s1)CCc1ccccc1-2`: the “activity change, both directions” value was -1.76% (inactive).

Consider `CC(C)Cn1c(SCC(=O)N2CCN(S(=O)(=O)c3ccccc3)CC2)nc2ccccc21`, for which the “activity change, both directions” value is -15.3% (inactive).

`Cc1nnc(SCC(=O)Nc2nsc(-c3ccc(C(C)(C)C)cc3)n2)s1`: the “activity change, both directions” value was -2.15% [at 31.5 µM] (inactive).

As for `Clc1ncc(C#Cc2ccccc2)c2ncncc12`, the “activity change, both directions” value was 3.9% (inactive).

In the case of `COc1ccc2nc3c(cc2c1)Cn1c-3nc2ccccc2c1=O`, the “activity change, both directions” value is 15.6% (inactive).

In the case of `CC1=CC(=C2C=CC(=O)C=C2)C=C(C)N1C`, the “activity change, both directions” value was -1.03% [at 31.5 µM] (inactive).

As for `CC(N=C(NC#N)Nc1ccncc1)C(C)(C)C` (stereo unspecified), the “activity change, both directions” value is 1.36% (inactive).

Consider `CC(=O)Nc1ccc(S(=O)(=O)N2CCN(c3ccc(C(C)=O)cc3)CC2)cc1`, for which the “activity change, both directions” value is -0.437% (inactive).

With `CC(=O)c1ccc(N2CCN(C(=O)c3ccc4c(c3)CCC(=O)N4)CC2)cc1`, the “activity change, both directions” value is -3.11% (inactive).

In the case of `CCOC(=O)C1CCCN(C(=O)CCC(=O)Nc2ccc3nc(N4CCOCC4)cc(C)c3c2)C1` (stereo unspecified), the “activity change, both directions” value was 25.1% [at 31.5 µM] (inactive).

For `C=CCn1c2ccccc2c2nnc(SCC(=O)NC(C(=O)OC)C(C)C)nc21` (stereo unspecified), the “activity change, both directions” value is 5.38% [at 31.5 µM] (inactive).

Take `O=C1CC(c2ccccc2)Cc2nc(NCc3ccco3)ncc21` (stereo unspecified): the “activity change, both directions” value is -2.02% (inactive).

`CCc1sc(-c2cc3cc(Cl)ccc3oc2=O)nc1-c1ccccc1`: the “activity change, both directions” value was 19.5% (inactive).

For `CCc1ccc(-c2nc(-c3cc4ccc(O)cc4oc3=O)sc2C)cc1`, the “activity change, both directions” value is 25.8% (inactive).

In the case of `CCCCN1C[C@H](O)[C@@H](O)[C@H](O)[C@H]1CO`, the “activity change, both directions” value was -99.2% (inactive).

Consider `CC1=C(C(=O)OC(C)C)C(c2cccc([N+](=O)[O-])c2)n2c(cc(=O)[nH]c2=S)N1` (stereo unspecified), for which the “activity change, both directions” value is 0.195% [at 31.5 µM] (inactive).

For the compound `CCc1sc(-c2cc3ccc(O)cc3oc2=O)nc1-c1ccc(C)cc1`, the “activity change, both directions” value was 15.6% (inactive).

Take `CCCN1CNc2c(c(=O)[nH]c(=S)n2CCc2cc(OC)cc(OC)c2)C1`: the Potency was 11.2 µM (active).

On to `O=S(=O)(c1ccccc1)N1CCN(Cc2ccccc2)CC1`, for which the “activity change, both directions” value was -2.68% (inactive).

Regarding `Cc1c(OCC(F)(F)F)ccnc1CS(=O)c1nc2ccccc2[nH]1` (stereo unspecified), the “activity change, both directions” value is -4.12% [at 286 µM] (inactive).

As to `CCCN1CNc2c(c(=O)[nH]c(=S)n2CCc2ccccc2OC)C1`, the Potency is 44.7 µM (active).

In the case of `NC(=S)NN=C1c2cc(S(=O)(=O)N3CCOCC3)ccc2-c2ccc(S(=O)(=O)N3CCOCC3)cc21`, the “activity change, both directions” value was -40.4% (inactive).

In the case of `CC1(C)CC(=O)c2cc(C(=O)NC3CCSC3=O)c(=O)n(-c3ccccc3)c2C1` (stereo unspecified), the “activity change, both directions” value is 0.378% [at 31.5 µM] (inactive).

As to `c1csc(-c2nc(NCC3CCCO3)c3ccccc3n2)c1` (stereo unspecified), the “activity change, both directions” value was 2.62% [at 31.5 µM] (inactive).

`CCc1sc(-c2cc3cccc(OC)c3oc2=O)nc1-c1cc(C)ccc1C`: the Potency was 15.8 µM (active).

Consider `Nc1cc(=O)[nH]c(=S)n1-c1cccc(C(F)(F)F)c1`, for which the “activity change, both directions” value was -2.3% [at 31.5 µM] (inactive).

`COc1ccc(/C=C\c2nccc3c2[nH]c2ccccc23)cc1`: the “activity change, both directions” value is 19.6% (inactive).

In the case of `O=S(=O)(c1ccccc1)N1CCN(c2ccccc2)CC1`, the “activity change, both directions” value is 1.33% (inactive).

On to `COc1cccc2ccc(/C=C/c3ccc4c(c3)OCO4)nc12`, for which the “activity change, both directions” value is 2.75% (inactive).

As for `COc1ccc(NS(=O)(=O)c2ccc(O)c(NC(=O)c3cc4c(C)nn(-c5ccc(F)cc5)c4s3)c2)cc1`, the “activity change, both directions” value was -1.49% (inactive).
